# From PubChem BioAssay (EPA / NIEHS)
# Calls of active or inactive are those of the source. Rule for the calls: active = hit-call score of the fitted dose curve at least 0.9, where 1 is the maximum; inactive = score below 0.9.
# Assay: CEETOX_H295R_PROG: CeeTox H295R High-throughput Steroidogenesis Assay for Progesterone (PROG) (AID 2283442);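 for AC50: human H295R adrenal cells primed with 10 µM forskolin before dosing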
# Conditions: actives raise or lower the signal
# Experimental: CEETOX_H295R is a cell-based, multiplexed-readout assay that uses H295R, a human adrenal gland cell line, with measurements taken at 48 hours after chemical dosing in a 96-well plate.CEETOX_H295R_PROG is one of 23 assay component(s) measured or calculated from the CEETOX_H295R assay. It is designed to make measurements of hormone induction, a form of inducible reporter, as detected with absorbance signals by HPLC-MS-MS technology.Data from the assay component CEETOX_H295R_PROG was analyzed into 1 assay endpoint. This assay endpoint, CEETOX_H295R_PROG, was analyzed with bidirectional fitting relative to DMSO as the negative control and baseline of activity. Using a type of inducible reporter, gain or loss-of-signal activity using HPLC-MS-MS was used to understand synthesis of Progesterone in H295R cell line at 48hr of chemical exposure. To generalize the intended target to other relatable targets, this assay endpoint is annotated to the steroid hormone intended target family, where the subfamily is progestagens.
# Cell culture and media preparation procedures were conducted in accordance with OECD Test No. 456 guidelines, with minor modifications. H295R cells (ATCC CRL-2128) were expanded for 5 passages and frozen in batches in liquid nitrogen. Prior to the steroidogenesis assay, H295R cells were thawed and passed at least 4 times. The maximum passage was 10. Cells were maintained in a 1:1 mixture of DMEM/F12 supplemented with 5ml/L ITS+ Premix (BD Bioscience) and 12.5 ml/L Nu-Serum (BD Bioscience). After seeding cells into 96-well plates at 50-60% confluency, cells were allowed to adhere overnight. Prior to chemical testing, culture medium was replaced with 175 uL medium containing 10 uM forskolin to stimulate steroidogenesis for 48 hours. Following prestimulation, forskolin medium was replaced with medium containing test chemical solubilized in DMSO (ensuring a final concentration of 0.1% DMSO). Test chemicals were incubated for 48 hours, then the medium was removed and split into 2 vials containing approximately 75uL each, and stored at -80 C prior to hormone analysis. For steroid quantification, media samples were shipped to OpAns, LLC (Durham, NC) on dry ice, and samples were thawed to room temperature prior to liquid-liquid extraction. Steroid hormones were extracted from media samples using methyl tertbutyl ether (MTBE). An extra derivatization with dansyl chloride was included for estrogen (estrone and estradiol) detection only. Steroid hormones were separated by HPLC, eluted using a reverse phase C18 gradient with electrospray positive ionization, followed by quantification by tandem mass spectrometry (MS/MS). Data were acquired on a MassHunter Workstation Acquisition version B03.01 (Agilent Technologies, Inc.) and processed using MassHunter Quantitative Analysis for QQQ. Accuracy was determined for each hormone analyte from 3 standards to determine upper and lower limits of quantification (ULOQ and LLOQ, respectively) using a 7-point standard curve. Precision and accuracy of the extraction and quantification methods were calculated as the percent relative standard deviation (%RSD) of the spiked standards and percent spiked standard recovered, respectively. The goal was to achieve 100% accuracy (i.e., recover all spiked-in standard at quantification with minimal loss during run time) and good precision (i.e., have %RSD <15% to ensure reproducibility). Test medium was removed following chemical exposure, and cell viability was evaluated in the same wells by MTT. MTT procedures were as follows: after removal of test medium, 500 uL of 0.5 mg/ml of 3-[4,5-dimethylthiazol-2-y]2,5-diphenyltetrazoliumbromide solution was added to the cells. Following a 4-hour incubation at 37 C and 5% CO2 to allow formazan-crystal formation, the MTT solution was removed and blue formazan salt crystals were solubilized using 500uL anhydrous isopropanol with shaking for 20 minutes. Absorbance was read at 570 and 650nm using a Packard Fusion microplate reader. […]
Structure (SMILES),outcome,AC50
CNC(=O)ON=C(C)SC,inactive,
CCOP(=S)(OCC)Oc1ccc([N+](=O)[O-])cc1,,0.444 µM (active)
CCOP(=O)(NC(C)C)Oc1ccc(SC)c(C)c1 (stereo unspecified),,32.2 µM (active)
CC(C1CC1)C(O)(Cn1cncn1)c1ccc(Cl)cc1 (stereo unspecified),,2.23 µM (active)
CCCOCC(=Nc1ccc(Cl)cc1C(F)(F)F)n1ccnc1,,0.336 µM (active)
CN(C)C(=O)Nc1cccc(C(F)(F)F)c1,inactive,
CSc1nnc(C(C)(C)C)c(=O)n1N,inactive,
CCCSP(=O)(OCC)SCCC,inactive,
CSc1nc(NC(C)C)nc(NC(C)C)n1,inactive,
CN(C)NC(=O)CCC(=O)O,inactive,
CCOC(=O)COc1cc(-c2nn(C)c(OC(F)F)c2Cl)c(F)cc1Cl,inactive,
Nc1nc(N)nc(NC2CC2)n1,inactive,
FC(F)C(F)(F)OCC(Cn1cncn1)c1ccc(Cl)cc1Cl (stereo unspecified),inactive,
CNC(=O)ON=C(SC)C(=O)N(C)C,inactive,
CCCCN(CC)c1c([N+](=O)[O-])cc(C(F)(F)F)cc1[N+](=O)[O-],inactive,
CCCSP(=O)(OCC)Oc1ccc(Br)cc1Cl (stereo unspecified),inactive,

Structure (SMILES),outcome,AC50
CC1(C(=O)Nc2ccc(O)c(Cl)c2Cl)CCCCC1,,7.63 µM (active)
O=C(O)c1cc(Oc2ccc(C(F)(F)F)cc2Cl)ccc1[N+](=O)[O-],inactive,
C[Si](Cn1cncn1)(c1ccc(F)cc1)c1ccc(F)cc1,inactive,
CCOP(=S)(OCC)Oc1ccc2c(C)c(Cl)c(=O)oc2c1,,2.59 µM (active)
CC(COc1ccc(Oc2ccccc2)cc1)Oc1ccccn1 (stereo unspecified),inactive,
C#CC(C)(C)NC(=O)c1cc(Cl)cc(Cl)c1,,10.4 µM (active)
COc1cccc(C(=O)NN(C(=O)c2cc(C)cc(C)c2)C(C)(C)C)c1C,inactive,
CNc1cnn(-c2cccc(C(F)(F)F)c2)c(=O)c1Cl,inactive,
COP(=O)(NC(C)=O)SC (stereo unspecified),inactive,
CCc1cccc(C)c1N(C(=O)CCl)C(C)COC (stereo unspecified),inactive,
C#CCC1=C(C)C(OC(=O)C2C(C=C(C)C)C2(C)C)CC1=O (stereo unspecified),inactive,
COc1ccc(C(=CC(=O)N2CCOCC2)c2ccc(Cl)cc2)cc1OC,inactive,
CCNc1nc(Cl)nc(NC(C)(C)C#N)n1,inactive,
CCOP(=S)(OCC)Oc1cc(C)nc(C(C)C)n1,,26 µM (active)
CNC(=O)Oc1cccc2c1OC(C)(C)O2,,4.74 µM (active)
